These results are taken from PubChem BioAssay (Tox21).

Each structure is given as a SMILES string. “And” between values parts separate entries of the source, which are not always exact repeats. Equal entries are not always repeated. Results filed as inconclusive are left out. Where a call stands in place of a potency, no number is given. More than one record can exist for a structure, and the calls need not agree. The source made the active and inactive calls. Unless noted, the call rests on the fitted dose curve.

Chain of Estrogen receptor beta (Homo sapiens) (Q92731 whole entry, looked up): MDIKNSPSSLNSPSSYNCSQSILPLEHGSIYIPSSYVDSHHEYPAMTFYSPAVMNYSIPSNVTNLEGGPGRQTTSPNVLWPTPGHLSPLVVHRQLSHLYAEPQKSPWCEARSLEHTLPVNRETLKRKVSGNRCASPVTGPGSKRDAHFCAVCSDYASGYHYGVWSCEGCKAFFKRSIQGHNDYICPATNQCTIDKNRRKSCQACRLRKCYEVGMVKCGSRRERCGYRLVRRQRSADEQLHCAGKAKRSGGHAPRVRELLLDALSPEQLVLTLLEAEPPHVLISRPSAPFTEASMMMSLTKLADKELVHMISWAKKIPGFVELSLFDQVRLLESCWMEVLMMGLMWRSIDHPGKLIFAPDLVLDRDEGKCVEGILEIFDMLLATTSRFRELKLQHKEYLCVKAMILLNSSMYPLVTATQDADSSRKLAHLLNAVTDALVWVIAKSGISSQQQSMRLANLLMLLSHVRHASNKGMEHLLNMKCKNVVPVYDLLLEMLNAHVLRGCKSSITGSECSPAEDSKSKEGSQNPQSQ

Tested on in the first assay: not listed separately
Nature of the assay: qHTS assay to identify small molecule antagonists of the sonic hedgehog signaling (Shh) pathway (AID 1259369). Further: nearly all actives have a fitted effect of over 45% in size. Further: potency means the concentration at half of the fitted maximal effect. As to conditions: NIH/3T3 Gli1-Luc reporter, Shh antagonist, luminescence 24 h; series mostly up to 92.4 µM. The procedure, abridged: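 NIH/3T3-derived Gli1-Luc reporter cells plated 4 h, dosed with compound, then stimulated with conditioned medium for 24 h at 37 C. Firefly luciferase luminescence read after 30 min with detection reagent at room temperature.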
Background: Quantitative high-throughput screening tests each substance at several concentrations.
With `c1ccc2c(c1)Oc1ccccc1S2`, the Potency entry is “inactive”.
On the same count and under the same terms, as for `C#C[C@]1(O)CC[C@H]2[C@@H]3CCc4cc(OC)ccc4[C@H]3CC[C@@]21C`, the entry is “inactive”; as for `Cc1cc2nc3c(=O)[nH]c(=O)nc-3n(C[C@H](O)[C@H](O)[C@H](O)CO)c2cc1C`, “inactive”.
On the same count and under the same terms, as for `COC(=O)c1ccccc1`, the entry is “inactive”; as for `CC(C)OC=O`, 32.6 µM (active) and inactive; as for `Cc1ccc(C(=O)c2cc(O)c(O)c([N+](=O)[O-])c2)cc1`, 24.3 µM (active).
Still for that read-out and setting: as for `O=C1c2cccc(O)c2C(=O)c2c(O)cccc21`, the entry is “inactive”; as for `C[Si](C)(C)O[Si](C)(C)C`, “inactive”; as for `O=C=Nc1ccc(Cc2ccc(N=C=O)cc2)cc1`, “inactive”.
For the compound `CN(C)C(=N)N=C(N)N`, the Potency result is “inactive”.
Same read-out and setting: as for `NNc1ccc(C(=O)O)cc1`, the entry is “inactive”; as for `CCCCCCCCCC(=O)OC`, “inactive”; as for `c1ccncc1`, “inactive”.
Same read-out and setting: as for `Cc1c(OCC(F)(F)F)ccnc1CS(=O)c1nc2ccccc2[nH]1` (stereo not drawn), the entry is “inactive”; as for `O=C(/C=C/C=C/c1ccc2c(c1)OCO2)N1CCCCC1`, “inactive”; as for `COC(=O)Nc1nc2ccc(S(=O)c3ccccc3)cc2[nH]1` (stereo not drawn), 2.37 µM (active).
Regarding `S=C(NC1CCCCC1)NC1CCCCC1`, the Potency was 24.3 µM (active).
The same measure, in the same setting: as for `O=C(COc1ccc(Cl)cc1)N1CCN(Cc2ccc3c(c2)OCO3)CC1`, the figure is 17.2 µM (active) and 18.8 µM (active); as for `c1ccc(Nc2ccccc2)cc1`, “inactive”; as for `CCC(C)(O)CCCC(C)C` (stereo not drawn), “inactive”.
Consider `Cn1cnc([N+](=O)[O-])c1Sc1ncnc2nc[nH]c12`, for which the Potency is 30.4 µM (active).
With `CCOC(=O)C(C#N)=C(c1ccccc1)c1ccccc1`, the Potency entry was “inactive”.
As to `O=C(c1ccccc1)c1ccc(O)cc1O`, the Potency is 27.8 µM (active).
The same measure, in the same setting: as for `CN(C)c1nc(N(C)C)nc(N(C)C)n1`, the entry is “inactive”; as for `CC(C)=CCC/C(C)=C\CO`, “inactive”; as for `C/C=C/C(=O)O`, “inactive”.
With `CC(=O)CC/C=C(\C)CCC=C(C)C`, the Potency result is “inactive”.
As for `Nc1ccc(Cl)cc1Cl`, the Potency entry was “inactive”.
On the same count and under the same terms, as for `Brc1cc(Oc2cc(Br)c(Br)c(Br)c2Br)c(Br)c(Br)c1Br`, the entry is “inactive”; as for `OC1CCCCCCCCCCC1`, “inactive”.
Regarding `CCCCOCCOCCO`, the Potency result is “inactive”.
For `COc1ccccc1/C=C/C=O`, the Potency was 35.3 µM (active) and inactive.
Turning to `C[C@]12CC[C@H]3[C@@H](CCC4=CC(=O)CC[C@@]43C)[C@@H]1CC[C@@H]2C(=O)CO`, the Potency is 15.4 µM (active) and inactive.
As for `CC(=O)O[C@]1(C(C)=O)CC[C@H]2[C@@H]3C=C(Cl)C4=CC(=O)[C@@H]5C[C@@H]5[C@]4(C)[C@H]3CC[C@@]21C`, the Potency was 4.32 µM (active) and 27.3 µM (active) and inactive.
Same read-out and setting: the value for `CCCCOCCOCCOCCO` was “inactive”; that for `CC1=CC2C3CC(C=C3C)C2C1` (stereo not drawn) was “inactive and 21.7 µM (active)”.
On the same count and under the same terms, the value for `CC(C)(C)NC(=O)[C@H]1CC[C@H]2[C@@H]3CC[C@H]4NC(=O)C=C[C@]4(C)[C@H]3CC[C@]12C` was 2.7 µM (active) and inactive.
On the same count and under the same terms, the value for `CC(C)Oc1ccc2c(=O)c(-c3ccccc3)coc2c1` was “inactive”; that for `O=C1OC2(c3cc(Br)c(O)c(Br)c3Oc3c2cc(Br)c(O)c3Br)c2c(Cl)c(Cl)c(Cl)c(Cl)c21` was “inactive”.

A further assay has as its target Estrogen receptor beta (Homo sapiens) (UniProt Q92731). Nature of the assay: qHTS assay to identify small molecule agonists of the estrogen receptor beta (ER-beta) signaling pathway (AID 1259377; active means well fitted activation curve with a large enough effect in the signal ratio in the repeat runs, not every such curve was filed as active; the % refers to the signal ratio). As to conditions: ER-beta-UAS-bla HEK293T, beta-lactamase FRET ratio, 16 h; series mostly up to 92.4 µM. The procedure, abridged: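 Measured by fluorescence intensity from a B/G FRET beta-lactamase substrate (2 h, room temperature) in ER-beta-UAS-bla HEK293T cells treated with DMSO-dissolved compounds for 16 hr at 37C and 5% CO2.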
`c1ccc2c(c1)Oc1ccccc1S2`: the Potency result was “inactive”.
Still for that read-out and setting: the value for `Cc1cc2nc3c(=O)[nH]c(=O)nc-3n(C[C@H](O)[C@H](O)[C@H](O)CO)c2cc1C` was “inactive”; that for `COC(=O)c1ccccc1` was “inactive”; that for `C[Si](C)(C)O[Si](C)(C)C` was “inactive”.
With `O=C=Nc1ccc(Cc2ccc(N=C=O)cc2)cc1`, the Potency result is “inactive”.
Still for that read-out and setting: as for `NNc1ccc(C(=O)O)cc1`, the entry is “inactive”; as for `CCCCCCCCCC(=O)OC`, “inactive”.
Still for that read-out and setting: the value for `c1ccncc1` was “inactive”; that for `Cc1c(OCC(F)(F)F)ccnc1CS(=O)c1nc2ccccc2[nH]1` (stereo not drawn) was “inactive”.
Same read-out and setting: the value for `O=C(/C=C/C=C/c1ccc2c(c1)OCO2)N1CCCCC1` was “inactive”; that for `S=C(NC1CCCCC1)NC1CCCCC1` was “inactive”; that for `c1ccc(Nc2ccccc2)cc1` was “inactive”.
On to `Cn1cnc([N+](=O)[O-])c1Sc1ncnc2nc[nH]c12`, for which the Potency entry was “inactive”.
Same read-out and setting: the value for `CCOC(=O)C(C#N)=C(c1ccccc1)c1ccccc1` was “inactive”.
Regarding `CN(C)c1nc(N(C)C)nc(N(C)C)n1`, the Potency result was “inactive”.
Same read-out and setting: the value for `C/C=C/C(=O)O` was “inactive”; that for `CC(=O)CC/C=C(\C)CCC=C(C)C` was “inactive”.
On the same count and under the same terms, the value for `CCCCOCCOCCO` was “inactive”; that for `COc1ccccc1/C=C/C=O` was “inactive”; that for `C[C@]12CC[C@H]3[C@@H](CCC4=CC(=O)CC[C@@]43C)[C@@H]1CC[C@@H]2C(=O)CO` was “inactive”.
The same measure, in the same setting: as for `CC(=O)O[C@]1(C(C)=O)CC[C@H]2[C@@H]3C=C(Cl)C4=CC(=O)[C@@H]5C[C@@H]5[C@]4(C)[C@H]3CC[C@@]21C`, the entry is “inactive”; as for `CCCCOCCOCCOCCO`, “inactive”; as for `CC1=CC2C3CC(C=C3C)C2C1` (stereo not drawn), “inactive”.
With `O=C1OC2(c3cc(Br)c(O)c(Br)c3Oc3c2cc(Br)c(O)c3Br)c2c(Cl)c(Cl)c(Cl)c(Cl)c21`, the Potency result was “inactive”.
